The values below come from PubChem BioAssay AID2590 (National Center for Advancing Translational Sciences (NCATS), 2010).

Several values for one entry are separate records, joined by “and”; a condition that tells them apart may be missing. Equal values may be shown once. Results filed as inconclusive are left out. Values without a mark were called inactive. Activity calls are given as the source filed them. The call rests on the fitted dose curve; in most records, active means well fitted curve in the direction sought with a large enough effect; inconclusive means small, poorly fitted or top-dose-only effect, or another doubt; inactive means no such curve, though single readings can be large or run the other way.
Potency means the concentration at half of the fitted maximal effect.

In this test the target is Lysosomal acid glucosylceramidase (Homo sapiens) (UniProt P04062). Description: qHTS Assay for Inhibitors and Activators of N370S glucocerebrosidase as a Potential Chaperone Treatment of Gaucher Disease: Primary Screen Confirmation.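 On activity change, negative = inhibition: 0% = enzyme with DMSO and -100% = no enzyme basal signal.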 The following applies: N370S glucocerebrosidase enzyme activity, fluorogenic substrate; series mostly up to 54 µM; activity change, negative = inhibition: at the top concentration. From the text: NIH Chemical Genomics Center [NCGC]
Sequence of Lysosomal acid glucosylceramidase (Homo sapiens) (P04062 whole entry N409S): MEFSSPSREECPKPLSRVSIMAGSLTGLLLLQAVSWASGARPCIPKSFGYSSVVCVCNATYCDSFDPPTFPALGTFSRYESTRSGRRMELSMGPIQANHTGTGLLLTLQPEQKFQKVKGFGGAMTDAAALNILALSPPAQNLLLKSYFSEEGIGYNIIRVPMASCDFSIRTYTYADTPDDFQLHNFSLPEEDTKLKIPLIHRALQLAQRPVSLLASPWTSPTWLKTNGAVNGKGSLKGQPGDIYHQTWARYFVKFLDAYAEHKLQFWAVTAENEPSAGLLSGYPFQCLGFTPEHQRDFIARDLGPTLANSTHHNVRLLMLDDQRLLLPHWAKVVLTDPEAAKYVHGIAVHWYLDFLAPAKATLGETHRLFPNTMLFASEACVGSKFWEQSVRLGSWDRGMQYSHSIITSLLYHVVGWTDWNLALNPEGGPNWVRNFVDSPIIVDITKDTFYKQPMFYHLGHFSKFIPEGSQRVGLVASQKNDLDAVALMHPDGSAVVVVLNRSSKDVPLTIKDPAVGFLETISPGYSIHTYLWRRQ
NIH Molecular Libraries Probe Production Centers Network [MLPCN]
Assay Submitter (PI): Wei Zheng
Glucocerebrosidase (GC) catalyzes the hydrolysis of beta-glucocerebroside to glucose and ceramide in lysosomes. Mutations in the glucocerebrosidase gene result in Gaucher disease, an autosomal recessive lysosomal storage disorder. Many of the mutations encountered in patients with Gaucher disease are missense alterations that may cause misfolding, decreased stability and/or mistrafficking of this lysosomal protein. […] These inhibitors include iminosugar analogs and three non-iminosugar inhibitors identified from a previous HTS of 62,000 compounds with the wild type recombinant enzyme. However, the enhancement of enzyme activity by the chaperone action of an enzyme inhibitor must be balanced against the direct inhibition of the enzyme. An enzyme activator could also function as a chaperone by binding to the enzyme and helping to correct its misfolding and mistrafficking. While activators for GC have not yet been identified, they may have better therapeutic potential than inhibitors. Therefore the discovery and development of chemical activators may provide a new strategy for the chaperone therapy.
We have optimized a new assay using N370S mutant GC derived from the spleen of a Gaucher patient. […] In addition, the MLPCN compound library has expanded, which increases the chance of finding new and better probes.
NCGC Assay Protocol Summary:
This is a fluorogenic enzyme assay with 4-methylumbelliferyl-beta-D-glucopyranoside as the substrate and N370S glucocerebrosidase from human spleen homogenate as the enzyme preparation. Upon the hydrolysis of this fluorogenic substrate, the resulting product, […] which can be detected by a standard fluorescence plate reader. Data were normalized to the controls for basal activity (without enzyme) and 100% activity (with enzyme). The AC50 values were determined from concentration-response data modeled with the standard Hill equation.
Assay buffer: 50 mM citric acid (titrated with potassium phosphate to pH 5.0), 100 mM potassium chloride, 10 mM sodium chloride, 1 mM magnesium chloride, 0.01% Tween-20.
1536-well assay protocol:
(1) Add 2 ul/well of spleen homogenate (27 ug final)
(2) Add 23 nL compounds in DMSO solution. The final titration was 0.5 nM to 58 uM.
(3) Add 2 ul of substrate (1 mM final)
(4) Incubate at 37C for 40 min.
(5) Add 2 ul stop solution (1M NaOH and 1M Glycine mixture, pH 10)
(6) Detect the assay plate in a ViewLux plate reader (PerkinElmer) with Ex=365 nm and Em=440nm.
Keywords: Glucocerebrosidase, beta-glucosidase, Gaucher Disease, pharmacological chaperone, chaperone therapy, high throughput screening, glucocerebrosidase inhibitor, MLSMR, MLSCN, NIH Roadmap, qHTS and NCGC
For orientation: In qHTS, concentration-response curves come from the screen itself.
As for `CCOc1ccc(N(CC(=O)Nc2ccc(C)cc2)S(=O)(=O)c2c(C)[nH]c(=O)[nH]c2=O)cc1`, the Potency was 11.2 µM (active). Still for that read-out and setting: as for `Cc1ccc2nc(-c3ccc(SCC(=O)N4CCc5ccccc54)nc3)[nH]c2c1`, the figure is 10 µM (active). Turning to `Cc1ccc(CC(=O)Nc2cccc(C)n2)cc1`, the “activity change, negative = inhibition” value is 6.66%. `Cc1cc2[nH]c(=O)c(=O)[nH]c2cc1S(=O)(=O)N1CCN(c2cccc(C)c2C)CC1`: the Potency was 4.11 µM (active). Turning to `CCCCN(Cc1ccc(Cl)c(Cl)c1)c1ccc(Br)cn1`, the “activity change, negative = inhibition” value is -6.38%. As to `CC(C)(C)C(=O)OCCNc1nc(-c2ccccc2)nc2ccccc12`, the Potency is 1.42 µM (active).

With `CCCCNC(=S)NCCCc1cnc[nH]1`, the “activity change, negative = inhibition” value is -23.1%. For `CCOCCCNc1nc(-c2ccccc2)nc2ccccc12`, the Potency was 10.1 µM (active).

For `Cc1ccc(S(=O)(=O)N2CCN(c3nc(-c4cccs4)cc4ccccc34)CC2)cc1`, the Potency was 3.26 µM (active). Turning to `Cc1ccccc1NC(=O)Nc1ccccn1`, the “activity change, negative = inhibition” value was 2.43%.

For `CC(C)S(=O)(=O)N1CCN(c2nc(-c3cccs3)nc3ccccc23)CC1`, the Potency is 5.07 µM (active). On the same count and under the same terms, as for `O=S(=O)(c1ccc2ccccc2c1)N1CCN(c2nc(-c3ccccc3)nc3ccccc23)CC1`, the figure is 4.61 µM (active). Turning to `Cc1cccc(S(=O)(=O)N2CCN(c3nc(-c4cccs4)nc4ccccc34)CC2)c1`, the Potency is 2.01 µM (active). Still for that read-out and setting: the same measure for `CCOC(=O)c1ccc(S(=O)(=O)N2CCN(c3nc(-c4ccccc4)nc4ccccc34)CC2)cc1`: 5.17 µM (active).

`Cc1ccc(S(=O)(=O)N2CCCN(c3nc(-c4cccs4)nc4ccccc34)CC2)cc1`: the Potency was 5.66 µM (active). Same read-out and setting: as for `c1ccc(CNc2nc(-c3ccccc3)nc3ccccc23)cc1`, the figure is 10.1 µM (active). The same measure, in the same setting: as for `COc1ccc(Nc2nc(-c3cccs3)nc3ccccc23)cc1`, the figure is 2.25 µM (active); as for `O=S(=O)(c1ccc(F)cc1)N1CCN(c2nc(-c3ccccc3)nc3ccccc23)CC1`, 6.51 µM (active). In the case of `N#Cc1cccc(S(=O)(=O)N2CCN(c3nc(-c4cccs4)nc4ccccc34)CC2)c1`, the Potency is 2.01 µM (active). `Cc1ccc(S(=O)(=O)N2CCN(c3nc(C#N)nc4ccccc34)CC2)cc1`: the “activity change, negative = inhibition” value was -15.6%. As for `CCOC(=O)c1ccccc1S(=O)(=O)N1CCN(c2nc(-c3cccs3)nc3ccccc23)CC1`, the Potency is 0.366 µM (active).

For the compound `COc1ccc(N(CC(=O)NC2CCCCC2)S(=O)(=O)c2c(C)[nH]c(=O)[nH]c2=O)cc1`, the Potency was 11.2 µM (active). For `CC1(C)CCc2cc(S(=O)(=O)N3CCN(c4nc(-c5cccs5)nc5ccccc45)CC3)ccc2O1`, the Potency was 1.13 µM (active). On to `Oc1ccccc1Nc1nc(NCC2CCCO2)c2ccccc2n1` (stereo not given), for which the “activity change, negative = inhibition” value was -38.7%. As to `Cc1cc(C)cc(N(CC(=O)Nc2ccc(C)cc2Cl)S(=O)(=O)c2c(C)[nH]c(=O)[nH]c2=O)c1`, the Potency was 1.63 µM (active). Same read-out and setting: as for `C#CCOCCOCCOCCNc1nc(N2CCN(C(=O)CCCCCCCCCCNC(=O)[C@H](CO)n3cc(CCCSC)nn3)CC2)nc(N2CCN(C(=O)CCCCCCCCCCNC(=O)[C@H](CCCN=C(N)N)n3cc(C[C@@H](C)CC)nn3)CC2)n1`, the figure is 6.51 µM (active). Still for that read-out and setting: as for `S=C(NCCCc1cnc[nH]1)NCCCN(Cc1ccc(Cl)c(Cl)c1)c1ccc(Br)cn1`, the figure is 650 nM (active) and 579 nM (active). As to `N#Cc1ccc(S(=O)(=O)N2CCN(c3nc(-c4cccs4)nc4ccccc34)CC2)cc1`, the Potency is 2.01 µM (active). For `O=S(=O)(c1ccc(F)cc1)N1CCN(c2nc(-c3cccs3)nc3cc(Cl)ccc23)CC1`, the “activity change, negative = inhibition” value is -13.8%. The same measure, in the same setting: the same measure for `CN(CCO)c1nc(-c2cccs2)nc2ccccc12`: -23.1%. Regarding `c1ccc(CNc2nc(-c3cccs3)nc3ccccc23)cc1`, the Potency was 7.13 µM (active) and 5.66 µM (active).

Regarding `N#C/C(=C\c1c(Oc2ccccc2Cl)nc2ccccn2c1=O)C(=O)NC1CCS(=O)(=O)C1` (stereo not given), the “activity change, negative = inhibition” value was 1.08%. On to `S=C(NCCCc1cnc[nH]1)NCCN(Cc1ccc(Cl)c(Cl)c1)c1ccc(Br)cn1`, for which the Potency was 2.06 µM (active). On the same count and under the same terms, the same measure for `N=c1c2c(-c3ccccc3)c(-c3ccccc3)n(Cc3ccco3)c2ncn1CCCn1ccnc1`: 12.6 µM (active); for `O=S(=O)(c1ccc2ncccc2c1)N1CCN(c2nc(-c3cccs3)nc3ccccc23)CC1`: 0.8 µM (active). As for `CC(=O)N1CCN(C(=O)c2cc(-c3ccc(Cl)s3)nc3ccccc23)CC1`, the “activity change, negative = inhibition” value is -3.72%.

Regarding `CCCCNC(=O)c1cc2c(=O)n3cccc(C)c3nc2s1`, the “activity change, negative = inhibition” value is 23.8%.

Consider `O=S(=O)(c1ccc(F)cc1F)N1CCN(c2nc(-c3cccs3)nc3ccccc23)CC1`, for which the Potency was 1.27 µM (active). Consider `CCOc1ccc(S(=O)(=O)N2CCN(c3nc(-c4ccccc4)nc4ccccc34)CC2)cc1`, for which the Potency is 4.11 µM (active). `COc1cccc(NC(=O)CSc2nc3c(sc4ccccc43)c(=O)n2CCCN2CCCC2)c1`: the “activity change, negative = inhibition” value was -26.5%.
